AmpC inh no detg: qHTS Inhibitors of AmpC Beta-Lactamase (assay without detergent); Potency, µM (titrated, usually from 57.1 µM), for inactives: at the highest dose activity change, negative = inhibition, actives largely listed as inhibitors; AID 485341, 2010; AmpC nitrocefin hydrolysis, absorbance 480 nm, 0.0001% Triton; hit rate 0.52% among 330,000; P00811;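 also: potency is read from the fitted curve at half-maximal effect; plate controls were no compound for no effect and no enzyme for full effect; nearly all actives have a fitted effect of over 20% in size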
Target sequence (P00811 whole entry, looked up): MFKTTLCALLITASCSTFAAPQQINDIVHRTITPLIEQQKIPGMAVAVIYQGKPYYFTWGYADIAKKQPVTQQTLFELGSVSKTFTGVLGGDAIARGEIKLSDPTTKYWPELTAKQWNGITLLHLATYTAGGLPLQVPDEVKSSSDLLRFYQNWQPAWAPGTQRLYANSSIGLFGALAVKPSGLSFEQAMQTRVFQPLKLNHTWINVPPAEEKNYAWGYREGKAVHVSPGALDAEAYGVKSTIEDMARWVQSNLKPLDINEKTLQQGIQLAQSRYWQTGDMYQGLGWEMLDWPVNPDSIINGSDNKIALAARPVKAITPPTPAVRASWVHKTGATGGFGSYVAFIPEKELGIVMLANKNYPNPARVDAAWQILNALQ
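20 mM phosphate pH 7.0 + 0.01% (detergent screen) or 0.0001% Triton X-100; 5.3 nM AmpC reagent; cpd preinc 15 min RT; nitrocefin (800 uM stock) to start; A480 q20 s × 4 min; Activity was normalised to no-enzyme and no-compound control wells.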
AMA1 RON2 block: qHTS for Inhibitors of AMA1-RON; Towards Development of Antimalarial Drug Lead: Primary Screen; hit rate 0.2% among 360,000; AlphaScreen AMA1-biotinylated RON2 peptide binding; Plasmodium falciparum AMA1 (3D7) - RON2 peptide interaction; Potency, µM (titrated, usually from 58.2 µM), inactives show at the top dose activity change, negative = inhibition, actives largely listed as inhibitors;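 also: potency is read from the fitted curve at half-maximal effect; 0% = vehicle wells and -100% = peptide control; nearly all actives have a fitted effect of over 45% in size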
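AMA1 (3D7) with his tag at 25 nM final met compounds first, then biotinylated RON2 peptide at 25 nM; detection used donor plus acceptor beads, 10 µg/mL apiece, read by AlphaScreen after 30 min at room temperature.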
AmpC detergent: qHTS Inhibitors of AmpC Beta-Lactamase (assay with detergent); P00811; AmpC hydrolysis of nitrocefin, absorbance 480 nm, 0.01% Triton; Potency, µM (doses to about 114 µM), for the others: top-dose activity change, negative = inhibition, usual class: inhibitors; hit rate 0.041% among 370,000; AID 485294, 2010;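 also: potency is read from the fitted curve at half-maximal effect; 0% = no-compound wells and -100% = no-enzyme wells; nearly all actives have a fitted effect of over 25% in size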
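AmpC (5.3 nM in the dispensed reagent) in 20 mM phosphate pH 7.0 with 0.01% (detergent screen) or 0.0001% Triton X-100 was preincubated with compounds for 15 min at room temperature. Nitrocefin was then added from an 800 uM solution, and hydrolysis was followed at 480 nm.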
SARS PLpro yeast: qHTS of Yeast-based Assay for SARS-CoV PLP; S. cerevisiae expressing SARS-CoV PLpro, growth rescue; hit rate 0.19% among 330,000; Potency, µM (top dose mostly 32.9 µM), without a hit: at the top dose activity, positive = growth rescue, usual class: activators; AID 485353, 2010; calls by dose curve; also: potency is read from the fitted curve at half-maximal effect; 0% is about no effect; nearly all actives have a fitted effect of over 55% in size
Shiga toxin inh: A qHTS for Small Molecule Inhibitors of Shiga Toxin; AID 2315, 2010; hit rate 9.2% among 290,000; inhibition, % at 38.7 µM; Vero cells, Shiga toxin protein synthesis inhibition reporter; in the data active = inhibition mostly above about 28%, no sharp cut-off; inactive = mostly below about 43%; also: 0% is about no effect
CHX counter: Cycloheximide Counterscreen for Small Molecule Inhibitors of Shiga Toxin. hit rate 12% among 300,000. max response, %. AID 2314, 2010. cell reporter, cycloheximide protein synthesis inhibition counterscreen; in the data active = max response mostly above about 13%, no sharp cut-off; inactive = mostly below about 14%; also: read at 38.3 µM for the half of the compounds with a filed dose; 0% is about no effect
* hit, by the source's call; ? = inconclusive; / = no result given; + = active, no number; [ ] = remark or other dose. Only a selection was taken, and hits are over-represented in it overall. Unless noted, calls follow the shape of the dose curve; as a rule, active = well fitted curve in the direction sought with a large enough effect; inconclusive = small, poorly fitted or top-dose-only effect, or another doubt; inactive = no such curve, though single readings can be large; an effect the other way counts as inactive or inconclusive.

SMILES	AmpC inh no detg	AMA1 RON2 block	AmpC detergent	SARS PLpro yeast	Shiga toxin inh	CHX counter
Cc1cccc(-c2nc(C#N)c(N3CCCCCC3)o2)c1	-8.9%	?	?	-7.3%	70.2*	27.6*
CCCCCOc1ccccc1Cn1c(=O)oc2ccc(C)cc21	/	/	20.1%	/	/	/
O=C(Nc1cccnc1Cl)c1cc2c(s1)-c1ccccc1OC2	-3.0%	13.0%	-14.4%	22.1%	27.1*	25.6
O=C(Nc1ccccc1)c1ccc(NC(=O)C2CC2)cc1	-7.7%	-2.1%	-2.2%	-3.8%	41.8*	31.7*
CC(=O)Nc1ccc(C(=O)N/N=C/c2ccc(F)cc2)cc1	-16.5%	12.6%	4.5%	4.2%	-3.0	4.0
CSc1nc(O)c(C(c2ccccc2Cl)c2c(O)nc(SC)[nH]c2=O)c(=O)[nH]1	/	-0.9%	/	/	/	/
O=C(Nc1ccc(F)cc1)C1CC2CCC1C2 (configuration not stated)	-16.3%	0.0%	7.3%	0.4%	17.9	17.9
CCC(C)c1ccc(NC(=O)C2CC2)cc1 (configuration not stated)	-12.8%	-7.4%	-8.0%	-17.9%	58.8*	24.7*
COc1ccccc1OCc1cc(C(=O)NCc2ccc(N3CCCC3=O)cc2)no1	37.5%	0.0%	-8.9%	-0.3%	18.5	41.7*
COc1ccc(/C=C2\Sc3ccc(C(=O)NCC4CCCO4)cc3N(C)C2=O)cc1 (configuration not stated)	71.8%	-7.7%	-11.5%	-13.2%	10.9	11.6*
O=C(COC(=O)/C=C/c1ccc(C(F)(F)F)cc1)NCCC1=CCCCC1	-4.0%	15.4%	?	0.0%	2.4	-2.1
O=C(OC(C(=O)NC1CCCC1)c1cccnc1)C1=Cc2ccccc2OC1 (configuration not stated)	-5.8%	-2.7%	-1.0%	-3.2%	-22.0	-3.6
Cc1cccc2c1N(C)C(=O)C2=O	-6.5%	2.6%	3.1%	0.0%	-8.3	4.3
O=C(/C=C/c1ccc(S(=O)(=O)NCc2ccco2)cc1)NCc1ccccc1Cl	-28.1%	-3.6%[2.32 µM]	-0.1%	21.0%	20.4*	30.8*
CCc1ccccc1N=C1S/C(=C/c2ccccc2OCC(=O)N2CCOCC2)C(=O)N1C	229.4%	-13.6%	2.2%	5.3%	4.9	-1.3
COc1ccc(O)c(C(=O)c2cnc3nc4ccccc4n3c2)c1	-27.0%	0.5%	-8.3%	-17.4%	-1.5	1.5
CC(C)C(C(=O)C=[N+]=[N-])N1C(=O)c2ccccc2C1=O (configuration not stated)	3.2%	-1.8%	-11.4%	7.5%	-12.3	-1.1
CNS(=O)(=O)c1cccc(C(=O)OCC(=O)Nc2sc3c(c2C#N)CCCCC3)c1	-18.4%	0.6%	0.2%	-1.2%	44.2*	25.7*
O=S(=O)(c1ccc(Cl)cc1Cl)N1CCCC1c1cccnc1 (configuration not stated)	-11.6%	-9.7%	9.7%	-4.5%	13.1	-2.5
O=C(/C(=N/N=C/c1ccc(O)c(O)c1O)c1ccccc1)c1ccccc1	20µM*	15.1%	19.2%	-100.0%	12.4	6.3
Cc1cccc(/C(N)=N/OC(=O)c2ccco2)c1	-18.7%	9.5%	-11.0%	-38.6%	71.5*	26.4*
CCCS(=O)(=O)N1CCCC(C(=O)N2CCC(Cc3ccccc3)CC2)C1 (configuration not stated)	156.9%	4.5%	-3.1%	22.6%	-9.2	-3.9
CN(C(=O)COC(=O)c1cccc(F)c1)c1ccccc1	0.0%	-1.6%	-11.6%	-2.4%	14.2	12.6*
O=C(O)c1cc(NCc2ccccc2C(F)(F)F)ccc1N1CCOCC1	-2.3%	31.7%	-17.8%	7.1%	17.5	-1.7
COc1ccccc1N1CCN(C(=O)c2cc(C3CC3)on2)CC1	20µM*	-9.6%	?	-0.2%	27.8	9.3
SMILES	AmpC inh no detg	AMA1 RON2 block	AmpC detergent	SARS PLpro yeast	Shiga toxin inh	CHX counter
Cc1ccc(CN(C)C(=O)CCNC(=O)c2ccc(Cl)cc2)o1	/	-2.6%	/	/	/	/
Cc1cc2nn(-c3ccccc3)nc2cc1NC(=O)c1cccs1	-12.6%	14.4%	?	-0.1%	+	22.4*
CCc1onc(C)c1C(=O)Nc1ccc2c(c1)OCO2	-13.8%	-3.0%	-7.1%	0.5%	-7.3	-3.9
COc1cccc(NC(=S)/C(=C(\[O-])c2cc(C)n(-c3ccccc3F)c2C)[n+]2ccc(N(C)C)cc2)c1	35.6%	-1.0%	1.8%	0.7%	76.0	26.1*
CSc1ccccc1NC(=O)CCn1c(=O)oc2ccccc21	-6.6%	2.1%	3.6%	-0.1%	-10.9	-3.3
COc1cc(C)c(NC(=S)Nc2ccc(C)c(Cl)c2)cc1OC	-36.1%	-14.6%[11.6 µM]	-1.0%	2.6%	-6.7	-0.4
C/C(=N\NC(=O)C(=O)Nc1cccc(C(F)(F)F)c1)c1ccc(Cl)s1	-9.1%	-2.1%	-5.7%	-5.0%	-4.2	-1.6
Cc1cccc(C)c1NC(=O)c1cccc(C(=O)Nc2c(C)cccc2C)n1	/	24.6%	/	/	/	/
COc1cc(OC)cc(C(=O)Nc2ccc3nc4n(c(=O)c3c2)CCCCC4)c1	89.3%	0.1%	1.5%	-0.2%	49.4*	46.3*
Oc1ccc(/C=N/NC(=S)N/N=C/c2ccc(O)cc2)cc1	-42.9%	106.3%	-2.3%	0.5%	61.9*	40.3*
O=C(NCCN1CCOCC1)c1ccc(Cl)cc1O	-17.8%	-9.9%	?	0.2%	4.6	-3.8
O=C(Nc1nc(-c2ccccn2)cs1)c1ccc(Br)s1	-15.8%	59.2%	0.0%	5.7%	-3.8	9.8
O=C1/C(=C/c2ccco2)SC(=S)N1CC1CCCO1 (configuration not stated)	-31.9%	?	10.4%	-1.4%	63.3*	26.4*
Cc1ccnc(NC(=O)Cc2ccc([N+](=O)[O-])cc2)c1	-23.5%	-18.8%	-5.5%	0.8%	57.9	18.8*
CC(C)C(=O)Nc1cccc(C(=O)Nc2nnc(C(F)(F)F)s2)c1	/	/	20.6%	/	/	/
Cc1cc(-c2ccccc2)nc(SCc2ccc(C(=O)O)cc2)n1	-30.7%	-0.1%	?	-7.4%	1.1	-1.1
CSc1ncc(C(=O)Nc2ccc(Br)cn2)c(C)n1	-30.5%	3.6%	-3.5%	0.0%	55.7*	23.3*
O=C(Nc1cccc2ccccc12)N1N=CCC1c1ccccc1 (configuration not stated)	-12.2%	-19.8%	5.3%	-2.1%	109.0*	59.3*
CC[n+]1ccc(/C=C/c2ccc(N(C)C)cc2)c2ccccc21	21.6%	28.2µM*	-8.5%	-5.3%	-24.0	-4.9
COc1cccc(C=Nc2cc(C)on2)c1O	-16.6%	21.0%	-1.4%	0.0%	-8.4	-2.0
COc1ccc(NC(=O)CS(=O)c2ccccc2Cl)cc1 (configuration not stated)	-8.4%	2.2%	-3.4%	-2.1%	35.8	15.5*
C/C(=N\NC(=O)c1sccc1C)c1ccncc1	-19.7%	52.7%	12.3%	-1.5%	109.1*	43.9*
